PubChem BioAssay (NCI)
This is part of a sample that, as a whole, favours compounds with a hit. Of some 79,000 tested, about 15% had one in any assay. Rule as the data show it: active = growth inhibition above about 70%; inactive = the rest.

Assays:
[1] = NCI Yeast Anticancer Drug Screen. Data for the rad50 strain (AID 155);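 also: 0% = growth of vehicle-only cultures of the same strain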; details: S. cerevisiae rad50 strain growth inhibition; at 50.0 µM; active compounds read high
Procedure, shortened: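 Growth of the mutant yeast was measured after compound exposure and referenced to vehicle-treated cultures.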

[2] = NCI Yeast Anticancer Drug Screen. Data for the mec2-1 strain (AID 157); details: S. cerevisiae mec2-1 strain, at 50.0 µM, active compounds read high
Procedure, shortened: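 Mutant yeast (mec2-1) grown with compound; growth inhibition relative to vehicle control reported.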

[3] = NCI Yeast Anticancer Drug Screen. Data for the sgs1 mgt1 strain (AID 161);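 also: 0% = growth of cultures given vehicle only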; details: S. cerevisiae sgs1 mgt1 strain, at 50.0 µM, active compounds read high
Procedure, shortened: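 Compounds are added to genetically altered yeast, and growth is compared with cultures given vehicle alone to give percent inhibition.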

[4] = NCI Yeast Anticancer Drug Screen. Data for the cln2 rad14 strain (AID 165);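 also: 0% = growth equal to vehicle treated cultures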; details: S. cerevisiae cln2 rad14 strain, at 50.0 µM, active compounds read high
Procedure, shortened: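 Readout is yeast growth inhibition versus vehicle-treated controls, using a strain with cln2 and rad14 alterations exposed to compound.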

[5] = NCI Yeast Anticancer Drug Screen. Data for the bub3 strain (AID 167); details: S. cerevisiae bub3 mutant strain, at 50.0 µM, active compounds read high
Procedure, shortened: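 Whole-cell yeast assay. The mutant strain was incubated with compounds, and growth inhibition was determined by comparison with vehicle-treated cells.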

[6] = NCI Yeast Anticancer Drug Screen. Data for the mlh1 rad18 strain (AID 175); details: S. cerevisiae mlh1 rad18 strain growth inhibition; at 50.0 µM; active compounds read high
Procedure, shortened: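 Genetically defined yeast (DNA repair-deficient) exposed to compounds; growth inhibition determined relative to vehicle.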

Measured: growth inhibition

Cc1cc2nc3c(C(O)C(O)C(O)CO)nn(-c4ccccc4)c3nc2cc1C (stereo unspecified)
inactive: [1] -2.55% | [2] 5.05% | [3] -9.25% | [4] -15.6% | [5] -5.05% | [6] 16.1%

Nc1nc(SCCCc2ccccc2)c2[nH]cnc2n1
inactive: [1] 7.95% | [2] -2.9% | [3] -3.4% | [4] 25.1% | [5] 31.6% | [6] -6.55%

C#CCNCCCn1c(=O)nc2n(-c3ccccc3)c3ccccc3nc-2c1=O
inactive: [1] 56% | [2] 19.2% | [3] 27.1% | [4] 29.4% | [5] 0.55% | [6] 43%

Cc1cccc(C)c1N1C(=O)C2c3[nH]c4ccccc4c3C3CCC(C(C)(C)C)CC3C2C1=O (stereo unspecified)
inactive: [1] 37.7% | [2] 11.4% | [3] 28.2% | [4] 1.8% | [5] 3.4% | [6] 18.1%

CCOC(=O)c1c[nH]c2c(Cl)c(C)ccc2c1=O
inactive: [1] -40.1% | [2] -48.1% | [3] -17.6% | [4] -110% | [5] -30.1% | [6] -4.75%

CC(=O)Nc1ccc(C(F)(F)F)cc1
inactive: [1] -5.2% | [2] -7.75% | [3] -15.8% | [4] -3.15% | [5] -7.7% | [6] 13.2%

O=C1NC(=O)C(c2cccc(F)c2)N1 (stereo unspecified)
inactive: [1] -12.1% | [2] -12.3% | [3] 9.7% | [4] -9% | [5] 4.7% | [6] -7.7%

C1=C/CCC2OC2CC/C=C/CC/1 (stereo unspecified)
inactive: [1] -9.8% | [2] -55.2% | [3] -24.8% | [4] 11.8% | [5] -29.2% | [6] -4.2%

COC1CCC(O)C(C=Nc2ccccc2)C1 (stereo unspecified)
inactive: [1] 4.8% | [2] -1.85% | [3] -11.8% | [4] 4.35% | [5] 8.5% | [6] -18.8%

CCCCN(CCCC)C1(c2ccccc2)OC(c2ccccc2)=CC1=O (stereo unspecified)
inactive: [1] 1.45% | [2] 5.75% | [3] -0.55% | [4] -10.5% | [5] 2.8% | [6] 20.6%

COC(=O)CC(C)N(c1ccc(OC)cc1)S(=O)(=O)c1ccc(C)cc1 (stereo unspecified)
inactive: [1] 18.4% | [2] 4.05% | [3] 14.3% | [4] -46% | [5] 17.6% | [6] 10.3%

CC(=O)C(=Cc1c[nH]c2ccccc12)C(C)=O
inactive: [1] 31.7% | [2] 13.7% | [3] 38.4% | [4] 9.65% | [5] 35.4% | [6] 31.6%

CC(C)NC1(C#N)CCN(Cc2ccccc2)CC1
inactive: [1] -29.8% | [2] -45.1% | [3] -41.4% | [4] 10.2% | [5] -29.1% | [6] -37.5%

CCOC(=O)/C=C/SCCCN
inactive: [1] 3.95% | [2] -1.4% | [3] 3.3% | [4] -22.3% | [5] -4.75% | [6] 6.4%

COC1CCC2(C)C3CCC4C(=CCC5C(C)(C)C(=O)CCC45C)CC3(C)CCC2C1(C)C (stereo unspecified)
inactive: [1] 16.3% | [2] -11.3% | [3] -8.55% | [4] -12.8% | [5] -2.2% | [6] -12.1%

NCCNCc1ccccc1
inactive: [1] 5.5% | [2] -1.5% | [3] 2.85% | [4] 5.65% | [5] -1.8% | [6] 0.15%

CCOC(=O)c1ccc(NN=NC(C)(C)C)cc1
inactive: [1] 10.8% | [2] -8.5% | [3] -15.2% | [4] -29.2% | [5] -7.3% | [6] -11.1%

CCN(CC)C(=O)c1cc([N+](=O)[O-])c(=O)n2c1[nH]c1ccccc12
inactive: [1] -17.9% | [2] 6.8% | [3] -59.6% | [4] 23.1% | [5] -18.5% | [6] -5.85%

c1coc(CNc2ncnc3nccnc23)c1
inactive: [1] -16.9% | [2] -4.35% | [3] -15.6% | [4] -20.2% | [5] -32.5% | [6] -4.45%

CCCO/N=[N+](\[O-])N(CC)CC
inactive: [1] -7.7% | [2] -17.4% | [3] 7.5% | [4] 13.8% | [5] -0.8% | [6] -1.45%

COC(c1ccccc1)c1ccccc1
inactive: [1] -21.1% | [2] 4.9% | [3] 29.5% | [4] -16.4% | [5] 1.75% | [6] -8%

CCC(=O)c1cccc(-c2ccccc2)c1C
inactive: [1] 7% | [2] -13.5% | [3] -2.5% | [4] 4.25% | [5] 11.7% | [6] 11.5%

O=[N+]([O-])c1ccc(N/N=C/C2CC=CCC2)c([N+](=O)[O-])c1 (stereo unspecified)
inactive: [1] 7% | [2] -6.8% | [3] -8.55% | [4] -13.1% | [5] -5.65% | [6] 5.25%

COc1ccc2occc2c1
inactive: [1] 0% | [2] -1.55% | [3] -17.7% | [4] 2.7% | [5] -0.75% | [6] 10.1%

Clc1cc(Cl)cc(C=NC23CC4CC(CC(C4)C2)C3)c1
inactive: [1] -13.8% | [2] -31.2% | [3] -40.5% | [4] -20% | [5] -24.4% | [6] -11%

Cc1nn(C(=O)c2ccc(Cl)cc2)c2c1C(c1ccccc1O)SC(N)=N2 (stereo unspecified)
inactive: [1] -29.9% | [2] -47.1% | [3] -30.1% | [4] -1.45% | [5] -11.5% | [6] -25.1%

Cc1ccc(S(=O)(=O)Nn2c(O)c(C#N)c(-c3ccc(N(C)C)cc3)c(C#N)c2=O)cc1
inactive: [1] -6.7% | [2] -20.1% | [3] -44.5% | [4] 1.7% | [5] -19.1% | [6] -20.9%

Nc1nc(N)c2nnsc2n1
inactive: [1] 13.7% | [2] -5.05% | [3] 13.3% | [4] 16.6% | [5] 14.4% | [6] 2.9%

CC(C)C(C(N)=O)C(C)(C)C (stereo unspecified)
inactive: [1] 1.1% | [2] 4.2% | [3] 14.9% | [4] 8.6% | [5] -7.5% | [6] -9.55%

Cc1nc2ccccc2nc1C1=C(O)c2ccccc2CC1=O
inactive: [1] 0.85% | [2] 8.6% | [3] 10.1% | [4] -71.2% | [5] -10.2% | [6] 1.35%

Cc1nc2ccccc2nc1CC(=O)c1ccccc1
inactive: [1] 43.3% | [2] 15.3% | [3] 48% | [4] 18.5% | [5] 54.4% | [6] 43.5%

O=CC(C(=O)c1ccccc1[N+](=O)[O-])c1ccccc1 (stereo unspecified)
inactive: [1] 9.6% | [2] 5.7% | [3] 15.9% | [4] 15.8% | [5] 13.7% | [6] 13.4%

CC(=O)OCC1OC(Oc2ccccc2)C(OC(C)=O)C(OC(C)=O)C1OC(C)=O (stereo unspecified)
inactive: [1] -3.4% | [2] -5.3% | [3] -0.05% | [4] 12.4% | [5] -4.1% | [6] -10.7%

CC(C)CN(CC(C)C)C(=O)CCl
inactive: [1] -3.1% | [2] -0.3% | [3] 14.1% | [4] -15.9% | [5] 6% | [6] -1.65%

c1ccc(C(CCN2CC3CCC(CC3)C2)c2ccccc2)cc1
inactive: [1] 14.6% | [2] -21.4% | [3] -17.9% | [4] -22.6% | [5] -21.9% | [6] 22.6%

C/C(=N/O)c1cccc([N+](=O)[O-])c1
inactive: [1] -10.7% | [2] 15.5% | [3] -4.95% | [4] -14.3% | [5] -3.6% | [6] -7.15%

Cc1c(O)c(=O)ccn1C1OC(CO)C(O)C1O (stereo unspecified)
inactive: [1] 16.5% | [2] 22.9% | [3] 25.5% | [4] -2.9% | [5] 15.8% | [6] 26%

C[N+](C)(C)/N=C/c1ccc(O)c(O)c1
inactive: [1] -48.2% | [2] -23.8% | [3] -15.3% | [4] -16% | [5] -14.9% | [6] -13.8%

CC(C)(C)NCC(O)c1ccc(O)c(CO)n1 (stereo unspecified)
inactive: [1] 1.3% | [2] -8.05% | [3] -19.4% | [4] 9.05% | [5] -8.9% | [6] -3.3%

Cc1ccc(C(=O)O)c(O)c1
inactive: [1] 11.7% | [2] -1.7% | [3] -14.8% | [4] -13.9% | [5] -26% | [6] -2.5%

C/C(=N/O)c1ccc[cH-]1.[Fe+2].c1cc[cH-]c1
inactive: [1] 20.1% | [2] -5.3% | [3] 0.45% | [4] -0.8% | [5] -8.4% | [6] -11.5%
